From PubChem BioAssay AID2685 (National Center for Advancing Translational Sciences (NCATS), 2010)
The whole screen tested about 320,000 compounds, of which about 2,100 (0.66%) were called active. Inconclusive results (about 53%) are left out. The call rests on the fitted dose curve; in most records, active means well fitted inhibition curve with a large enough effect in the signal ratio, with a control signal flat (not every such curve was filed as active); inconclusive means small, poorly fitted or top-dose-only effect, or effect the other way, or a change in a side signal; inactive means flat fitted curve, though single readings scatter; the % refers to the signal ratio. Shown is part of a subset that was picked to be rich in actives.

Test: qHTS Assay for Lipid Storage Modulators in Drosophila S3 Cells;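 on cell number change: cells counted by Cell Tracker Red CMTPX staining in the red channel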
Settings: BODIPY lipid droplet fluorescence, 18-24 h, cells fed with added oleic acid; cell number change: measured here: cell count max response; series mostly up to 46.1 µM
Excerpt: NIH Molecular Libraries Probe Production Centers Network [MLPCN] NIH Chemical Genomics Center [NCGC] MLPCN Grant: 1 R03 MH085686-01 Assay Submitter (PI): Beller, Mathias; Max-Planck-Institut fur Biophysikalische Chemie NCGC Assay Overview: Storing lipids as a reservoir for energy or the anabolism of elementary metabolites is a common feature of probably all cells and is conserved from bacteria to humans. The universal cellular lipid storage organelle is the so-called lipid storage droplet (LD). Although ubiquitous, LDs share a simple structure composed of a hydrophobic core that harbors the storage lipids, which is shielded by a droplet-specific phospholipid monolayer to which proteins are attached. The current model of LD biogenesis involves an incorporation of the lipid core into the membrane leaflets of the endoplasmic reticulum (ER) followed by a subsequent budding-like maturation of a LD, which ultimately pinches off. Once released, LD volume can increase by localized lipogenesis or fusion of existing droplet. Storage lipids are re-mobilized enzymatically by lipase activity. Lipase regulation in the adipocyte is heavily studied and involves multiple components including catecholamine signaling, the LD-associated proteins Perilipin and comparative gene identification (CGI-58) and at least two lipases named hormone sensitive lipase (HSL) and adipocyte triglyceride lipase (ATGL). LD regulation outside of the adipocyte is poorly understood and only few components are known. However, there is an urgent need to learn more about ectopic fat depots as mislocalized storage of lipids, for example in the liver or muscle, is an eminent health problem associated with insulin resistance or the metabolic syndrome. We developed a laser-scanning cytometer assay to enable 1,536-well screening and combined the results of the small molecules screen with an RNAi database based on lipid storage.
Triacsin C (Sigma-Aldrich T-4540), an inhibitor of long-chain fatty acyl CoA synthetase that blocks synthesis of triglycerides, was used as a positive control for lipid under-storage. A total of 23 nL of compound solution of different concentrations were transferred to the assay plates using a Kalypsys pin tool equipped with a 1,536-pin array containing 10-nL slotted pins (FP1S10, 0.457-mm diameter, 50.8 mm long; V&P Scientific). One microliter of oleic acid (400 uM) was added, and the plate was lidded with stainless steel rubber gasket lined lids containing pinholes. […] Fluorescence was detected by excitation of the fluorophores with a 488-nm laser on an Acumen Explorer (TTP Lab Tech). The total intensity in channel 2 (500-530 nm) reflected lipid droplet accumulation. Cells were detected using channel 3 (575-640 nm) with 5-um width and 100-um depth filters. The ratio of the number of objects in PMT channel 2 over the number of objects in PMT channel 3 was also calculated. Percent activity was computed relative to an internal control (100% inhibited lipid droplet deposition due to the presence of 20 uM Triacsin C), which was added to 32 wells/plate.
Potency means the concentration at half of the fitted maximal effect.

| Compound | Potency | cell number change [%] |
| --- | --- | --- |
| Cc1cccc(-n2c(/C=C/c3ccc([N+](=O)[O-])o3)nc3ccccc3c2=O)c1 | 5.17 µM (active) | 9.44 |
| CCOC(=O)c1ccc(N=C(c2ccccc2)c2c(O)n(C)c(=O)n(C)c2=O)cc1 | inactive | 1.32 |
| CCOC(=O)C1(CCc2ccccc2)CCN(Cc2csc(C(C)=O)c2)CC1 | inactive | 3.18 |
| OC1(CN2CCOCC2)C2CC3CC(C2)CC1C3 (stereo not drawn) | 8.2 µM (active) | -6.79 |
| CCC(CC)NCc1c[nH]c2ccccc12 | inactive | -0.482 |
| COc1ccc(CC(C)NC2CCCCCC2)cc1 (stereo not drawn) | inactive | -21 |
| CCCCc1nc2ccccc2c(=O)n1-c1ccccc1O | inactive | -9.96 |
| CCOC(=O)c1ccc(S(=O)(=O)n2c(=O)oc3ccccc32)cc1 | 20.6 µM (active) |  |
| CCN1CCN(C(=O)Cc2ccccc2OC)CC1 | inactive | 5.49 |
| CCCCCCN=C(C)c1c(O)n(CCCC)c(=O)[nH]c1=O | inactive | 0.489 |
| OC(c1ccccc1)(c1ccccc1)C1CCCN1 (stereo not drawn) | inactive | -1.52 |
| COc1cccc(N(C(C)=O)C2=NCCCS2)c1 | inactive | 4.22 |
| CCCCn1c(O)c(C(C)=NCCc2ccccc2)c(=O)[nH]c1=O | inactive |  |
| O=P(O)(O)COc1ccccc1P(=O)(c1ccccc1)c1ccccc1 | 16.4 µM (active) |  |
| CN(C)C(=O)Oc1cccc(NC(=O)c2ccccc2C(F)(F)F)c1 | inactive | -0.228 |
| O=c1c2ccccc2nc(/C=C/c2ccccn2)n1-c1ccccc1 | inactive | 5.25 |
| CCOC(=O)c1c(C=O)c2ccccc2n1Cc1ccccc1 | inactive | 3.55 |
| COc1ccc(C)cc1NC(=O)c1c(C)nn(Cc2ccccc2)c1Cl | inactive | -8.13 |
| O=C(Nc1ccc(Br)cc1)c1nn(C23CC4CC(CC(C4)C2)C3)cc1Br | inactive | 0.69 |
| CCOC(=O)N(C)c1ccc(C(O)(C(=O)OC)C(F)(F)F)cc1 (stereo not drawn) | inactive | 10.8 |

| Compound | Potency | cell number change [%] |
| --- | --- | --- |
| CCCCCn1c(=O)c(C(=O)Nc2ncccc2C)c(O)c2ccccc21 | inactive | -11.8 |
| CC(=O)N(C1=NCCCS1)c1ccc(F)cc1 | 16.4 µM (active) | -2.11 |
| CC(C)N1CCC2(CC1)NC(CO)(CO)CO2 | inactive | 2.89 |
| O=C(NCc1cccnc1)Nc1ccccc1Cl | inactive | -20.1 |
| CCCCNC(=O)CN1C(=O)CN=C(c2ccccc2)c2ccccc21 | inactive | 20.3 |
| CN(C)c1ccc(NC(=O)CN2C(=O)CN=C(c3ccccc3)c3cc(Cl)ccc32)cc1 | inactive | 4.79 |
| O=C1N(c2ccccc2)C(c2cccnc2)N2CCCN12 (stereo not drawn) | inactive | -11.1 |
| COC(=O)C1=C(c2ccccc2OCc2ccccc2)C[C@@H]2CC[C@H]1N2C(=O)NCc1ccc(N(C)C)cc1 | 23.1 µM (active) | -7.57 |
| CCOP(=O)(OCC)C(Cc1ccccc1)NC(C)=O (stereo not drawn) | inactive | 6.58 |
| CN(C(=O)CNC(=O)OCc1ccccc1)c1ccc(Br)cc1C(=O)c1ccccc1Cl | inactive | 9.34 |
| CCCCCCn1c(=O)c(C(=O)Nc2ccncc2)c(O)c2ccccc21 | inactive | 15.2 |
| Cc1ccc2c(c1)C1CN(C)CCC1N2C(=O)c1cccnc1Cl (stereo not drawn) | inactive | -4.72 |
| C=C(COC(C)=O)CC1CC(O)[C@]2(C)OC3CC4OC5C[C@]6(C)O[C@]7(C)CCC8OC9C[C@]%10(C)OC%11C(C)=CC(=O)OC%11CC%10OC9C[C@@H](C)C8OC7CC6O[C@]5(C)C/C=C\C4OC3CC2O1 (stereo partly drawn) | inactive |  |
| O=C(COc1ccc(Cl)cc1)N(c1ccccc1Cl)C1CN2CCC1CC2 (stereo not drawn) | inactive | -2.19 |
| CCOP(=O)(OCC)C(NC(=O)c1ccccc1)=C(Cl)Cl | inactive | 12 |
| O=C(Nc1ccc(Cl)cc1C(=O)c1ccccc1Cl)c1ccco1 | inactive | -6.61 |
| Cc1ccc(C(=O)N/C(=C\Cl)P(=O)(c2ccccc2)c2ccccc2)cc1 | inactive | 0.754 |
| O=C(O)C(O)(c1ccccc1)C1CCCCC1 (stereo not drawn) | inactive | -9.04 |
| O=C(CN1C(=O)CN=C(c2ccccc2)c2ccccc21)NCc1ccco1 | inactive | 7.88 |
| Cn1c(O)c(C=NC2CCCCC2)c(=O)[nH]c1=S | inactive | 4.27 |

| Compound | Potency | cell number change [%] |
| --- | --- | --- |
| CCCNS(=O)(=O)c1ccc(OCC(=O)N2CCN(Cc3ccc4c(c3)OCO4)CC2)c(C)c1 | inactive | -6.04 |
| O=C(COc1ccccc1Cl)N1CCCC(N2CCN(c3ccc(F)cc3)CC2)C1 (stereo not drawn) | inactive | -2.12 |
| Cc1c(NC(NC(=O)CF)C(Cl)(Cl)Cl)c(=O)n(-c2ccccc2)n1C (stereo not drawn) | inactive | 8.45 |
| CCN(CC)CCN=Cc1c(O)n(CCC2=CCCCC2)c(=O)[nH]c1=O | 23.1 µM (active) | 11.2 |
| Cc1cc(/C=C2\C(=O)NC(=O)N(c3ccccc3)C2=O)c(C)n1-c1ccc(C(=O)O)c(Cl)c1 | inactive | -8.5 |
| O=c1[nH]c(=O)n(C2CCCCC2)c(O)c1C=NCCCn1ccnc1 | inactive | 17.5 |
| COc1ccc2ccc(O)c(CN3CC=C(c4ccccc4)CC3)c2c1 | inactive | 13.7 |
| O=C1Nc2ccc(Br)cc2C(c2ccccc2)=NC1O (stereo not drawn) | inactive | 22.1 |
| CCC(=NCCO)c1c(O)n(-c2ccccc2)c(=O)[nH]c1=O | 20.6 µM (active) | -16.7 |
| Cc1ccc(-n2c(/C=C/c3ccccn3)nc3ccccc3c2=O)cc1 | 6.51 µM (active) | 27.8 |
| Cc1cc(NCCN)nc2ccccc12 | inactive | 15.7 |
| CN1C2CCC1CC(OC(=O)c1cc(Cl)cc(Cl)c1)C2 (stereo not drawn) | 23.1 µM (active) |  |
| CC(C)CC(NS(=O)(=O)c1ccc2c(c1)oc(=O)n2C)C(=O)NCc1cccnc1 (stereo not drawn) | 1.64 µM (active) |  |
| Cc1cccc(-n2c(/C=C/c3ccccn3)nc3ccccc3c2=O)c1 | inactive | -12.4 |
| CCN(CC)S(=O)(=O)c1cc(NC(=O)C(C)N2CC=C(c3ccccc3)CC2)ccc1C (stereo not drawn) | inactive | -3.32 |
| Cc1nc2ccccc2c(=O)n1-c1ccc(Cl)c(Cl)c1 | inactive | 8.67 |
| Cc1cc(OC(C)C(=O)NCc2cccnc2)c2c3c(c(=O)oc2c1)CCC3 (stereo not drawn) | inactive | 14.6 |
| COC(=O)C1=C(c2ccc(OC(F)(F)F)cc2)C[C@@H]2CC[C@H]1N2C(=O)NCCOc1ccccc1Cl | inactive |  |
| Cc1ccc2c(CN3CC=C(c4ccccc4)CC3)cc(=O)oc2c1C | inactive | 0.524 |
| O=C(Nc1ccc(Cl)cc1C(=O)c1ccccc1)c1ccco1 | inactive | 16.6 |
